Source: PubChem BioAssay (EPA / NIEHS)
The source made the active and inactive calls. How the source made its calls: active means hit-call score of the fitted dose curve at least 0.9, where 1 is the maximum; inactive means score below 0.9.

read-out: Paternally Expressed 10 (PEG10), PEG10 (gene 23089); experiment: LTEA_HepaRG_PEG10: Life Technologies and Expression Analysis (LTEA) Assay for Paternally Expressed 10 (PEG10) using HepaRG (AID 2283520); settings: mRNA level, 48 h; actives raise or lower the signal;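 on AC50: differentiated HepaRG human liver cells in serum-free induction medium with 0.5% DMSO; PEG10 transcript by qRT-PCR normalised to ACTB GAPDH and POLR2A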
Summary of the method: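 Chemicals tested on HepaRG cells for 48 h, highest concentration 100 uM. PEG10 expression assessed by qRT-PCR relative to DMSO control.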

SMILES | outcome | AC50
CC1=CC(=O)CC(C)(C)C1 | inactive | 
CC(C)CCO | inactive | 
O=C(O)CCN(C1(C(=O)NO)CCCC1)S(=O)(=O)c1ccc(Oc2ccc(F)cc2)cc1 | inactive | 
COC(=O)c1ccccc1O | inactive | 
CC(=O)OCCC(C)C | inactive | 
Clc1nc(Cl)c(Cl)c(Cl)c1Cl | inactive | 
Cc1ccc(S(=O)(=O)O)cc1C | inactive | 
CCOCCOCCOCCO | inactive | 
COC(=O)c1c(Cl)c(Cl)c(C(=O)OC)c(Cl)c1Cl | inactive | 
CC1(C)C(=O)N(Br)C(=O)N1Br | inactive | 
COC(=O)CC(=O)OC |  | 50 µM (active)
CC[C@H]1CC[C@H](NCc2cc3c(cc2OC)[C@H]2C[C@H]2C(=O)N3C)[C@H](c2ccccc2)N1 | inactive | 
CC(O)CN(CCN(CC(C)O)CC(C)O)CC(C)O (stereo not drawn) | inactive | 
O=C1CCC(N2C(=O)c3ccccc3C2=O)C(=O)N1 (stereo not drawn) | inactive | 
O=P(OC(CCl)CCl)(OC(CCl)CCl)OC(CCl)CCl |  | 12.7 µM (active)
COc1cccc(-c2ccc(/C=C\CN3CCCCCC3)cc2Cl)c1 |  | 59 µM (active)
O=C1CCCCCN1 | inactive | 
CCOCCO | inactive | 
CCN(C(=O)c1cc(C)cc(OC[C@H](C)Nc2ccncc2)c1)C(C)C | inactive | 
CCCCC(CC)COC(=O)c1ccc(C(=O)OCC(CC)CCCC)cc1 (stereo not drawn) | inactive | 
CNS(=O)(=O)c1cc(C(=O)N2CCC(CCN3C4CCC3CC(n3c(C)nc5ccccc53)C4)(c3cccc(F)c3)CC2)c(Cl)cc1F (stereo not drawn) |  | 13.3 µM (active)
CCCCCCc1ccc(O)cc1O | inactive | 
COCCOCCOCCOC | inactive | 
